Bioassay records (PubChem)
JMJD2A Tudor inh: inhibitors of human JMJD2A Tudor domain | AlphaScreen JMJD2A-Tudor / H3K4me3 peptide binding | AID 504339 | O75164 | 390,000 tested, 4.4% active | Potency, µM (series often up to 114 µM), without a hit: at the top dose activity change, negative = inhibition, actives largely listed as inhibitors; note: % is set by controls: 0 for no effect and ±100 for the full control effect; nearly all actives have a fitted effect of over 50% in size
BAZ2B inh: inhibitors of human BAZ2B bromodomain | Q9UIF8 | AlphaScreen BAZ2B-H3K14Ac peptide displacement | 360,000 tested, 4.4% active | AID 504333 | Potency, µM (doses to about 114 µM), for the others: at the highest dose activity change, negative = inhibition, actives largely listed as inhibitors; note: % is set by controls: 0 for no effect and ±100 for the full control effect; nearly all actives have a fitted effect of over 60% in size
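Multi-concentration screen (max 110 uM) measuring displacement of acetylated histone H3 peptide from BAZ2B by AlphaScreen, using 50 nM protein, 50 nM peptide and 10 ug/mL streptavidin donor plus Ni-chelate acceptor beads.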
HP1b chromo inh: HP1-beta chromodomain-methylated histone interaction inhibition | Potency, µM (series often up to 114 µM), for inactives: top-dose activity change, negative = inhibition, actives largely listed as inhibitors | 390,000 tested, 0.56% active | AlphaScreen HP1-beta / biotin-H3K9me3 peptide binding; note: nearly all actives have a fitted effect of over 70% in size
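HP1-beta protein (50 nM final) preincubated 30 min at room temperature with biotinylated H3(1-18)K9me3 peptide (50 nM) in PBS pH 7.4, 0.01% Tween-20, then compound added for 30 min. AlphaScreen streptavidin donor/nickel chelate acceptor beads (10 ug/mL final), 30 min dark, luminescence read.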
G9a inh: inhibitors of human histone lysine methyltransferase G9a; Q96KQ7; G9a H3K9 monomethylation, AlphaScreen, 2 h; Potency, µM (doses to about 102 µM), for the others: at the highest dose activity, negative = inhibition, hits mostly inhibitors; 350,000 tested, 8.8% active; note: % is set by controls: 0 for no effect and ±100 for the full control effect; nearly all actives have a fitted effect of over 75% in size
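Using a bead-based AlphaScreen, monomethylated H3K9 product from 2 h room-temperature reactions (G9a 20 nM, peptide 500 nM, SAM 20 uM) was detected with 0.5 ug/mL rabbit anti-H3K9me1 antibody.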
ALOX12 inh: ALOX12 (human) lipoxygenase inhibition; P18054; purified 12hLO, xylenol orange hydroperoxide absorbance; Potency, µM (titrated, usually from 108 µM), inactives show at the highest dose activity change, negative = inhibition, usual class: inhibitors; 580,000 tested, 1.1% active; note: % is set by controls: 0 for no effect and ±100 for the full control effect
Target sequence (P18054 whole entry, looked up): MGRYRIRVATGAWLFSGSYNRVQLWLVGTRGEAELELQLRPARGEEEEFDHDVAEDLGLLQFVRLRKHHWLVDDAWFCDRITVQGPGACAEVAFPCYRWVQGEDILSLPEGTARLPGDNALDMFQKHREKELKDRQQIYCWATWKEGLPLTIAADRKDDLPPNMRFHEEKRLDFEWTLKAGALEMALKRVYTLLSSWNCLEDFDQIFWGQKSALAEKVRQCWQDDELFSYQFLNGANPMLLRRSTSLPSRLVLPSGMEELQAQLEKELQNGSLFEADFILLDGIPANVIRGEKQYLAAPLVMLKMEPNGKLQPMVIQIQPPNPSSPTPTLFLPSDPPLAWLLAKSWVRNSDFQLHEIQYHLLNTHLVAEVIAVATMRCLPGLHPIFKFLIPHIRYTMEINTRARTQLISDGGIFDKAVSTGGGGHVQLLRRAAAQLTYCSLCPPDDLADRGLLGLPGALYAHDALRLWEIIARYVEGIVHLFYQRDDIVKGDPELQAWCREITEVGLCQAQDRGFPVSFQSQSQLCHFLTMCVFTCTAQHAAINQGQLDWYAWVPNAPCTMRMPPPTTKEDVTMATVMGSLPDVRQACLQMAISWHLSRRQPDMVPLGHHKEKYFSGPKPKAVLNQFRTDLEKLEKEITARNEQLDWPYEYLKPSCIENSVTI
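Hydroperoxide product was detected by ferrous iron/xylenol orange as the 573 to 405 nm absorbance ratio. Arachidonic acid at 40 uM (final) was turned over for 30 min at room temperature by 150 nM human 12hLO, pH 7.0 Hepes buffer, after 15 min compound preincubation.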
Sfp inh: blocks B. subtilis Sfp PPTase activity; 310,000 tested, 3.5% active; Biochemical Sfp PPTase activity, qHTS; Potency, µM, inactives show largest response in the series, negative = inhibition, hits mostly inhibitors; AID 1490; Q9F4F7;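 note: the enzyme is Sfp with the accession as filed and its product quenches rhodamine fluorescence; 0% = enzyme reaction without inhibitor and -100% = no enzyme wells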
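Sfp 15 nM + cpd, 15 min RT; start w/ rhodamine-CoA 5 uM, BHQ-2-YbbR 12.5 uM (final); 50 mM Hepes pH 7.6, 10 mM MgCl2, 0.01% NP-40, 0.01% BSA; read 525/598 nm at 0 and 30 min.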
* marks the source's active call; other numbers are inactive results; i = inactive; ? = inconclusive; . = not tested or not shown; [ ] = remark or other dose. Sampled rows, rich in hits. Any-hit rate of the full collection: about 8.7%. Calls come from the whole dose curve; as a rule, active = well fitted curve in the direction sought with a large enough effect; inconclusive = small, poorly fitted or top-dose-only effect, or another doubt; inactive = no such curve, though single readings can be large; an effect the other way counts as inactive or inconclusive. Potency is the fitted concentration of half-maximal effect.

SMILES | JMJD2A Tudor inh | BAZ2B inh | HP1b chromo inh | G9a inh | ALOX12 inh | Sfp inh
CCOC(=O)CCCNC(=O)COC(=O)[C@@H]1CCCN1S(=O)(=O)c1ccc(Cl)cc1 | 7%[57.1 µM] | 23% | 40% | 50µM* | ? | -1%
CCc1ccc(-c2noc(CSc3ccc(S(=O)(=O)N4CCCCCC4)cn3)n2)cc1 | . | . | . | . | -1% | .
CN(C)C(CNC(=S)NCCc1ccccc1)c1cccs1 (stereo not drawn) | . | . | . | . | 45% | .
Cc1ccc(/C=C2\SC(=S)N(/N=C/c3cc([N+](=O)[O-])ccc3O)C2=O)o1 | 56µM* | 11µM* | 45µM* | 6.3µM* | . | 25µM*
CCCOc1ccc(C2=NC(c3ccc(F)cc3)=Nc3ccc(OC)cc3N2)cc1 | ? | 10µM* | 2% | -23%[59 µM] | -12% | .
Cc1ccsc1C=Nc1ccc(O)cc1 | 79µM* | 40µM* | ? | 13µM* | . | ?
CCn1c(SC(C(=O)N2CCOCC2)c2ccccc2)nnc1-c1ccccc1OC (stereo not drawn) | . | . | . | . | -3% | .
CN1C(=S)SC(N(O)C(=O)Nc2cccc3ccccc23)C1(C)C (stereo not drawn) | -24% | -4% | -7% | 45µM* | ? | -17%
Cc1cc(C)c(NC(=O)C2=Cc3sc4c(c3CS2)CCCC4)c(C)c1 | . | . | . | . | 28µM* | .
O=C(N1CCN(c2ncncn2)CC1)N(c1ccccc1)c1ccccc1 | . | . | . | . | 36% | .
Cc1cc(N2CCCC2)nc2ccc(NC(=S)NCCCN3CCC(C)CC3)cc12 | -32% | . | 7% | 50µM* | -17% | 10%
COCCNC(=O)C1CCCN(Cc2ccccc2)CC1 (stereo not drawn) | . | . | . | . | 25% | .
CCS(=O)(=O)n1nc(-c2ccc(Cl)cc2)nc1SC | 38% | 26% | 92% | 7%[59 µM] | ? | 56µM*
CC(C)OCCCn1c(NN)nc2ccccc2c1=O | -26% | -27% | 24% | ? | 24% | 0%
COc1ccc2c(C)c(CCC(=O)Nc3ccc(NC(C)=O)cc3)c(=O)oc2c1 | . | . | . | . | 8% | .
CCOC(=O)c1c(NC(=O)COC(=O)c2ccncc2)sc(C)c1C | -13% | -22% | 4% | -31% | -3% | 79µM*
Cc1ccc(F)c(NC(=O)CCNC(=O)c2cccs2)c1 | . | . | . | . | -19% | .
O=S(=O)(Nc1ccc(Br)cc1)c1cccc2nonc12 | -29% | -34% | 7% | 79µM* | 15% | 15%
CCc1ccc2c(c1)/C(=C/C(=O)c1cccs1)C(=O)N2 | 13µM* | 11µM* | -40% | 11µM* | ? | 45µM*
C/C(=N\NC(=O)c1ccc(Cl)cc1)c1ccccn1 | 25µM* | 7.9µM* | 23% | . | 22% | 8%
COc1ccc(CCNC(=S)NCCc2c[nH]c3ccccc23)cc1 | ? | 35µM* | -14% | 45µM* | 45µM* | 32%
COc1ccc2nc(C)cc(Nc3ccc(N4CCOCC4)cc3)c2c1 | ? | ? | -14% | ? | ? | -4%
O=[N+]([O-])c1nn(-c2ccc(Cl)cc2)n(O)c1=NCc1ccccc1Cl | -30% | ? | 8% | ? | 25% | 12%
COc1ccc(CNC(=O)C2=C(C)C(=O)OC23CCCCC3)cc1 | -19% | -5% | 9% | 11µM* | -23% | .
Fc1cccc2sc(Nc3nc4c(F)cccc4s3)nc12 | -10% | -5% | 31% | 28%[59 µM] | 13% | 22%
SMILES | JMJD2A Tudor inh | BAZ2B inh | HP1b chromo inh | G9a inh | ALOX12 inh | Sfp inh
CCNc1nc(NCC)n2c(SCC(=O)Nc3ccc(Br)cc3F)nnc2n1 | ? | ? | ? | 7.1µM* | ? | .
O=[N+]([O-])c1ccc(NC(=S)NCCc2ccccc2)cc1 | ? | ? | ? | 45µM* | 45µM* | -18%
COc1cc(CNC(=O)c2cnc(C)cn2)cc(OC)c1 | 0% | 3% | 14% | . | 4% | 0%
N#Cc1cc2c(n(-c3ccccc3C(F)(F)F)c1=O)CCCC2=O | . | . | . | . | -60% | .
COCCNC(=O)COc1ccc(Nc2ccccc2)cc1 | -21% | ? | 0% | 50µM* | -5% | -20%
CC(C)C(C(=O)O)N1C(=O)/C(=C/c2cccn2C)SC1=S (stereo not drawn) | -25% | ? | -2% | -16%[59 µM] | -29% | -4%
COc1cccc(NC(=O)Cn2c(N3CCc4ccccc4C3)nc(C)cc2=O)c1 | . | . | . | . | 28µM* | .
CNC(=O)c1ccc(/C=C/C(=O)c2ccccc2C)cc1 | . | . | . | . | -22% | .
CCOc1ccc(NS(=O)(=O)c2ccc(N)cc2)cc1 | -10% | 7% | 9% | 1% | 19% | 17%
CCCCOc1ccc(-c2csc(N)n2)cc1[N+](=O)[O-] | -19% | ? | -11% | 8.9µM* | -27% | 40µM*
CC1(C)CC(=O)C/C(=N/NC(=O)c2cccc(Br)c2)C1 | . | . | . | . | -2% | .
O=C(N/N=C/c1ccc(-c2ccccc2C(=O)O)o1)c1cccs1 | 89µM* | 56µM* | 5% | 8.9µM* | ? | 50µM*
CC(C)CNC(=O)c1cccc(NC(=O)C2CCCCC2)c1 | . | . | . | . | -27% | .
Fc1ccc(Nc2nc(N/N=C/c3ccco3)nc(N3CCCCC3)n2)cc1 | ? | ? | -9% | 40µM* | -11% | 0%
NS(=O)(=O)c1cccc(NC(=O)CCSc2ccc(Cl)cc2)c1 | 9% | -6% | 44% | 1.4µM* | ? | 6%
COc1ccc(CNC(=O)c2cc3n(n2)CC(c2ccc(Cl)cc2)OC3)cc1 (stereo not drawn) | . | . | . | . | -4% | .
CCOC(=O)C(CC)Sc1nc2c(c(=O)[nH]c(=O)n2C)n1C/C=C(/C)Cl (stereo not drawn) | 18µM* | -3% | -11% | ? | ? | 14µM*
COc1cc(-c2n[nH]c(=S)n2-c2ccccc2C(F)(F)F)cc(OC)c1OC | ? | -16% | 8% | 3.5µM* | -9% | -18%
CC1C(=O)N2CCCc3cc(NC(=O)C(=O)NCCc4c[nH]c5ccccc45)cc1c32 (stereo not drawn) | ? | -31% | -2% | 28µM* | -2% | .
